Drawing on PubChem BioAssay, this text covers inhibition for 40 molecules.

Unmarked numbers belong to inactive results. Active and inactive are the calls of the source.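 How the source made its calls, unless noted: active means mean inhibition over 43.08%, the solvent-only control mean plus 3 SD; inactive means the rest.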

Usually inhibition stands for the drop in the measured response relative to a control, in per cent.

In the first experiment the target is Nuclear receptor coactivator 3 (Homo sapiens) (UniProt Q9Y6Q9). Put plainly: NCOA3 GAL4-fusion reporter inhibition – cell-based, luminescence, quadruplicate, confirmation (AID 588792).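 Further: 0% = DMSO treated cells and 100% = gossypol at 36 µM.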 The note with it: HEK293 GAL4-SRC3 luciferase reporter, at 3.6 µM, active compounds read high. In general terms: Reporter assays use an easily measured gene product as a stand-in for the process of interest.
Sequence of Nuclear receptor coactivator 3 (Homo sapiens) (Q9Y6Q9 whole entry, looked up, the tested form may be a part): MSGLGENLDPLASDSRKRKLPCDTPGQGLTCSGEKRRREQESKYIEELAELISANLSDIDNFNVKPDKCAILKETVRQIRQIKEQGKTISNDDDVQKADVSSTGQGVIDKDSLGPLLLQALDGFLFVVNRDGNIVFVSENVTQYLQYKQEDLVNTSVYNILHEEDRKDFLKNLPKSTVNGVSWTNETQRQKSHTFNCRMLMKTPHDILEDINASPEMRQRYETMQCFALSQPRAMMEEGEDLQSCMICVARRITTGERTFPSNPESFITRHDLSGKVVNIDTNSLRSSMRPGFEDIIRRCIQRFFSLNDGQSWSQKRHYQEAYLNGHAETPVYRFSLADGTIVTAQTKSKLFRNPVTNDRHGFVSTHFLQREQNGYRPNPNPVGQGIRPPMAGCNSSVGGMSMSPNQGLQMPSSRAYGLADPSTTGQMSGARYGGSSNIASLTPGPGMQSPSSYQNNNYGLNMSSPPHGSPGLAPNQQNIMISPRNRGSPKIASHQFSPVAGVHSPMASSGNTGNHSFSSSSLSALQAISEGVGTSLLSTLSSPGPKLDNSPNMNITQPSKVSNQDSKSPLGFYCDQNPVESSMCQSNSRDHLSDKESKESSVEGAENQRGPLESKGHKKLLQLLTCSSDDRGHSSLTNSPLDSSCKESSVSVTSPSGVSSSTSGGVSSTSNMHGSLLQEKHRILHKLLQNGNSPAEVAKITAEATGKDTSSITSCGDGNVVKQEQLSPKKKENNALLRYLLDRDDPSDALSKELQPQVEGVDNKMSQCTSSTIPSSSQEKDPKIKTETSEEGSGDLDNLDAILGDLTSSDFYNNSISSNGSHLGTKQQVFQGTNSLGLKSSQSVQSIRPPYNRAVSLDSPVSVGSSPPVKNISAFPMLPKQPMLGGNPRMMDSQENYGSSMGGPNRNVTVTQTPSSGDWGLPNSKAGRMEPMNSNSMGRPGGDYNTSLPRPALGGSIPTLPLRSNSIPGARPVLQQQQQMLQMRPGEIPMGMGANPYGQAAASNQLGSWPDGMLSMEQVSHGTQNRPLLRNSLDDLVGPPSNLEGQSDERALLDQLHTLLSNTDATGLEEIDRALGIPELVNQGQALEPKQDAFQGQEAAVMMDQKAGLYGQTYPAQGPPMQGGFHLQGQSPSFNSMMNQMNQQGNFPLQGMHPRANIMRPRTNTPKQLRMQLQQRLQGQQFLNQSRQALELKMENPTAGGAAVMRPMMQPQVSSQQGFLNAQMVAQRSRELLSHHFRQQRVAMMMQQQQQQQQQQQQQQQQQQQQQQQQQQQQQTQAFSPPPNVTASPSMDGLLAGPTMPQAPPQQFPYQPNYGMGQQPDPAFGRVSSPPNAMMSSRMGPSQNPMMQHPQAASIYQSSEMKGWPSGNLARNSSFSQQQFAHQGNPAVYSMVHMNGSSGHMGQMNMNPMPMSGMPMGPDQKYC
Regarding `Cn1c(=O)c2c(nc(Oc3ccc4ccccc4c3)n2C)n(C)c1=O`, the inhibition is 47.5% (active).

As for `CCN(CC)CCCNc1ccc2ncn3c4ccc(O)cc4c(=O)c1c23`, the inhibition was 16.5%.

`O=C(Nc1nc(-c2ccc(S(=O)(=O)N3CCCC3)cc2)cs1)C1COc2ccccc2O1` (stereo not given): the inhibition was 7.31%.

Turning to `Cn1c(=N)n(CC(=O)c2ccc(Cl)c(Cl)c2)c2ccccc21`, the inhibition was -33.3%.

Consider `Cn1c(C(=O)O)c(CC(=O)Nc2ccc3c(c2)OCCO3)c2ccccc21`, for which the inhibition is 19.4%.

As for `O=C(Nc1scc(-c2ccc(Br)cc2)c1C(=O)O)c1ccccc1F`, the inhibition is 10.7%.

Turning to `CCN(CC)S(=O)(=O)c1ccc(/C=C/C(=O)Nc2ccc(F)c(F)c2F)cc1`, the inhibition was -25.9%.

As to `Cc1cc(C(=O)COC(=O)c2cccc(NS(C)(=O)=O)c2)c(C)n1CC1CCCO1` (stereo not given), the inhibition was 19.3%.

As for `CCCCC(=O)OCC(=O)C1(O)Cc2c(O)c3c(c(O)c2C(OC2CC(NC(=O)C(F)(F)F)C(O)C(C)O2)C1)C(=O)c1c(OC)cccc1C3=O` (stereo not given), the inhibition is 26%.

Turning to `Cc1[nH]ccc2cc3nc4ccccc4c3cc12`, the inhibition was 13.9%.

On to `COc1cccc(/C=N/NC(=O)C(=O)Nc2ccccc2OC(F)(F)C(F)F)c1O`, for which the inhibition was 36.3%.

Regarding `CC(O)CC(C(=O)NNc1ccccc1)C(=O)NNc1ccccc1` (stereo not given), the inhibition was 10.1%.

`COc1ccc(/C=C2\N=C(C(C)(C)C)OC2=O)c(OC)c1`: the inhibition is 9.73%.

`O=C(c1ccncc1)N(Cc1cc2ccccc2[nH]c1=O)C1CCCCC1`: the inhibition is 40.7%.

`CCCCC(=O)NC(c1ccc(N(C)C)cc1)c1ccc2cccnc2c1O` (stereo not given): the inhibition was 58.5% (active).

Take `COc1cccc(CNc2ncnc3ccc(-c4c(C)noc4C)cc23)c1`: the inhibition is 36.6%.

`CCCCCCCCCCCCCCCC[n+]1cccc2ccccc21`: the inhibition was 44.9% (active).

For `CC(C)(C)OC(=O)NCC(=O)Oc1cc2oc(=O)cc(-c3ccccc3)c2cc1Cl`, the inhibition was 21.9%.

`COC1C(OC(=O)/C=C/C=C/C=C/C=C/C(=O)O)CCC2(CO2)C1C1(C)OC1CC=C(C)C` (stereo not given) (tested in a mixture with another compound): the inhibition was 17.6%.

On to `Cc1cccc(/C=N/Nc2ccc3ccccc3n2)c1`, for which the inhibition was 16.1%.

Consider `C/C(=N\NC(=O)c1nnn(-c2nonc2N)c1-c1ccccc1)c1ccccc1O`, for which the inhibition was 49.2% (active).

Turning to `O=C(N/N=C/c1cc(Br)ccc1O)c1ccncc1`, the inhibition is 23.8%.

`N#CC(c1ccc(Cl)cc1)c1ccc2c(C(F)(F)F)cc(C(F)(F)F)nc2n1` (stereo not given): the inhibition is 62% (active).

Take `O=C(CCSc1nc2ccccc2s1)N/N=C/c1c(O)ccc2ccccc12`: the inhibition was 20.2%.

As to `COc1cccc(-c2nnc3sc(C4CCCCC4)nn23)c1`, the inhibition was 64.5% (active).

`CC(=NNc1nc2ccccc2o1)c1cc2ccccc2cn1`: the inhibition was 88.8% (active).

As to `CCN(CC)c1ccc2cc(NC(=O)CCC(=O)O)c(=O)oc2c1`, the inhibition is 68.4% (active).

Turning to `CC(C)(C)c1cc(C(=O)N/N=C/c2ccc(O)cc2)n(-c2ccccc2)n1`, the inhibition is 34.9%.

Take `O=C(Nc1ccc([N+](=O)[O-])cc1)Nc1ccc(OC(F)F)c(Cl)c1`: the inhibition is 22.9%.

With `Cc1ccc(NC(=O)C2CCN(c3ncnc4sc(C)c(C)c34)CC2)cc1S(=O)(=O)N(C)C`, the inhibition was 10.3%.

For the molecule `Cc1ccc2nc(-c3ccncc3)c(NC3CCCC3)n2c1`, the inhibition is 38.8%.

Turning to `Nc1ccc(-c2cnc(N)c(C(=O)c3cccnc3)n2)cn1`, the inhibition was 85.8% (active).

In the case of `COc1ccc2cc3c(N)nn(C(=O)c4ccc(F)cc4)c3nc2c1`, the inhibition is 69.8% (active).

With `O=C(Nc1nc(-c2ccccc2)cs1)c1ccc(N2CCOCC2)c([N+](=O)[O-])c1`, the inhibition is 56.2% (active).

`COc1cccc2c1C(=N)c1c(O)c3c(c(O)c1C2=O)CC(O)(C(C)=O)CC3OC1CC(N)C(O)C(C)O1` (stereo not given): the inhibition is 41.9%.

Regarding `COc1ccccc1N(C(=O)CCl)c1cn(C(C)=O)c2ccccc12`, the inhibition is 52.2% (active).

`CCOC(=O)c1ccccc1OC(=O)NNc1ccccc1`: the inhibition is 15.6%.

With `O=C(Nc1ccc(S(=O)(=O)N2CCCCC2)cc1)c1ccc(CN2CCOCC2)cc1`, the inhibition is 15.9%.

Consider `Cc1sc(NC(=O)Cc2ccc3c(c2)OCO3)nc1-c1ccc2c(c1)CCN2C(=O)c1ccc(F)cc1`, for which the inhibition was 13.6%.

As to `COc1ccc2[nH]c3c(c2c1)CCNC3=O`, the inhibition was 53.2% (active).

The next experiment concerns transactivating tegument protein VP16 (Human herpesvirus 1), Gal4-VP16 luciferase reporter. Description: repression of VP16-driven luciferase reporter – cell-based, luminescence, high throughput, counter-screen for SRC3 inhibitor project (AID 588794; in the data active means inhibition above about 30%). Particulars: mammalian cells, at 3.6 µM, active compounds read high.
Regarding `Cn1c(=O)c2c(nc(Oc3ccc4ccccc4c3)n2C)n(C)c1=O`, the inhibition is 39.4% (active).

`CCN(CC)CCCNc1ccc2ncn3c4ccc(O)cc4c(=O)c1c23`: the inhibition was 51.3% (active).

Consider `O=C(Nc1nc(-c2ccc(S(=O)(=O)N3CCCC3)cc2)cs1)C1COc2ccccc2O1` (stereo not given), for which the inhibition was -0.16%.

For the molecule `Cn1c(=N)n(CC(=O)c2ccc(Cl)c(Cl)c2)c2ccccc21`, the inhibition is -30.2%.

With `Cn1c(C(=O)O)c(CC(=O)Nc2ccc3c(c2)OCCO3)c2ccccc21`, the inhibition was 3.77%.

For the molecule `O=C(Nc1scc(-c2ccc(Br)cc2)c1C(=O)O)c1ccccc1F`, the inhibition was 15.8%.

`CCN(CC)S(=O)(=O)c1ccc(/C=C/C(=O)Nc2ccc(F)c(F)c2F)cc1`: the inhibition was 30.7% (active).

Take `Cc1cc(C(=O)COC(=O)c2cccc(NS(C)(=O)=O)c2)c(C)n1CC1CCCO1` (stereo not given): the inhibition is -22.1%.

As for `CCCCC(=O)OCC(=O)C1(O)Cc2c(O)c3c(c(O)c2C(OC2CC(NC(=O)C(F)(F)F)C(O)C(C)O2)C1)C(=O)c1c(OC)cccc1C3=O` (stereo not given), the inhibition is 10.2%.

In the case of `Cc1[nH]ccc2cc3nc4ccccc4c3cc12`, the inhibition is 36.2% (active).

`COc1cccc(/C=N/NC(=O)C(=O)Nc2ccccc2OC(F)(F)C(F)F)c1O`: the inhibition was 38% (active).

As for `CC(O)CC(C(=O)NNc1ccccc1)C(=O)NNc1ccccc1` (stereo not given), the inhibition is 16%.

Take `COc1ccc(/C=C2\N=C(C(C)(C)C)OC2=O)c(OC)c1`: the inhibition is 19.2%.

As to `O=C(c1ccncc1)N(Cc1cc2ccccc2[nH]c1=O)C1CCCCC1`, the inhibition is 23.2%.

`CCCCC(=O)NC(c1ccc(N(C)C)cc1)c1ccc2cccnc2c1O` (stereo not given): the inhibition is 43.9% (active).

Turning to `COc1cccc(CNc2ncnc3ccc(-c4c(C)noc4C)cc23)c1`, the inhibition is 1.06%.

Turning to `CCCCCCCCCCCCCCCC[n+]1cccc2ccccc21`, the inhibition was 69.2% (active).

On to `CC(C)(C)OC(=O)NCC(=O)Oc1cc2oc(=O)cc(-c3ccccc3)c2cc1Cl`, for which the inhibition was 15.7%.

Regarding `COC1C(OC(=O)/C=C/C=C/C=C/C=C/C(=O)O)CCC2(CO2)C1C1(C)OC1CC=C(C)C` (stereo not given) (tested in a mixture with another compound), the inhibition was 20.7%.

For `Cc1cccc(/C=N/Nc2ccc3ccccc3n2)c1`, the inhibition was -21.2%.

Take `C/C(=N\NC(=O)c1nnn(-c2nonc2N)c1-c1ccccc1)c1ccccc1O`: the inhibition was 44.6% (active).

In the case of `O=C(N/N=C/c1cc(Br)ccc1O)c1ccncc1`, the inhibition is 34.2% (active).

Consider `N#CC(c1ccc(Cl)cc1)c1ccc2c(C(F)(F)F)cc(C(F)(F)F)nc2n1` (stereo not given), for which the inhibition was 85.7% (active).

As for `O=C(CCSc1nc2ccccc2s1)N/N=C/c1c(O)ccc2ccccc12`, the inhibition is 23.7%.

Take `COc1cccc(-c2nnc3sc(C4CCCCC4)nn23)c1`: the inhibition was 29.1%.

Take `CC(=NNc1nc2ccccc2o1)c1cc2ccccc2cn1`: the inhibition was 86.4% (active).

Turning to `CCN(CC)c1ccc2cc(NC(=O)CCC(=O)O)c(=O)oc2c1`, the inhibition is 42.9% (active).

Consider `CC(C)(C)c1cc(C(=O)N/N=C/c2ccc(O)cc2)n(-c2ccccc2)n1`, for which the inhibition was 14%.

As for `O=C(Nc1ccc([N+](=O)[O-])cc1)Nc1ccc(OC(F)F)c(Cl)c1`, the inhibition is 32.5% (active).

In the case of `Cc1ccc(NC(=O)C2CCN(c3ncnc4sc(C)c(C)c34)CC2)cc1S(=O)(=O)N(C)C`, the inhibition is 12.1%.

As for `Cc1ccc2nc(-c3ccncc3)c(NC3CCCC3)n2c1`, the inhibition was 29.2%.

For the molecule `Nc1ccc(-c2cnc(N)c(C(=O)c3cccnc3)n2)cn1`, the inhibition was 55.7% (active).

With `COc1ccc2cc3c(N)nn(C(=O)c4ccc(F)cc4)c3nc2c1`, the inhibition is 36.1% (active).

For the molecule `O=C(Nc1nc(-c2ccccc2)cs1)c1ccc(N2CCOCC2)c([N+](=O)[O-])c1`, the inhibition was 61.4% (active).

Consider `COc1cccc2c1C(=N)c1c(O)c3c(c(O)c1C2=O)CC(O)(C(C)=O)CC3OC1CC(N)C(O)C(C)O1` (stereo not given), for which the inhibition is -33.3%.

Regarding `COc1ccccc1N(C(=O)CCl)c1cn(C(C)=O)c2ccccc12`, the inhibition is 27%.

Take `CCOC(=O)c1ccccc1OC(=O)NNc1ccccc1`: the inhibition was 46.1% (active).

As to `O=C(Nc1ccc(S(=O)(=O)N2CCCCC2)cc1)c1ccc(CN2CCOCC2)cc1`, the inhibition is 46% (active).

Turning to `Cc1sc(NC(=O)Cc2ccc3c(c2)OCO3)nc1-c1ccc2c(c1)CCN2C(=O)c1ccc(F)cc1`, the inhibition is 30.3% (active).

Take `COc1ccc2[nH]c3c(c2c1)CCNC3=O`: the inhibition was 42.7% (active).
